Glioma ERSR ind = ER stress response induction in glioma; 420,000 compounds, 0.02% hits; AID 602332; U87-MG GRP78 promoter luciferase reporter, 16 h; Potency, µM, inactives show top-dose activation, most hits filed as activators; active = well fitted activation curve with a large enough effect; inconclusive = small, poorly fitted or top-dose-only effect; inactive = no such curve, though single readings can be large or run the other way; note: potency is the fitted concentration of half-maximal effect; series mostly up to about 76 µM; % of control where 0% means no effect; nearly all actives have a fitted effect of over 35% in size
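Stably transfected U87-MG glioma cells carrying a GRP78-based luciferase sensor; 16 h compound incubation. Luminescence end-point read 10 min after Bright-Glo addition at room temperature.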
D1 potentiator = potentiators of human D1 dopamine receptor; HEK293 TREx D1 cells, calcium flux, dopamine EC20 potentiation; 360,000 compounds, 0.036% hits; potentiation, % at 10 µM; P21728; in the data active = potentiation above about 30%; note: 0% is about no effect
D1 antagonist = human D1 dopamine receptor antagonism | HEK293 TREx D1 cells, calcium flux, dopamine EC80; active compounds read low | P21728 | AID 504652 | activity change, negative = inhibition, % at 10 µM | 360,000 compounds, 3.2% hits; in the data active = activity change below about -30%; note: % is set by controls: 0 for no effect and ±100 for the full control effect
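Inducible Hek293 Trex D1 cells (tetracycline, overnight, 30 C). Calcium dye 30–90 min RT. Antagonist mode: EC80 dopamine added after 180 s compound read.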
TRHR PAM = TRH receptor (human) allosteric enhancement; P34981; TRHR cells, fluo-8 calcium fluorescence, EC20 TRH enhancement; enhancement, % at 2 µM; 360,000 compounds, 0.66% hits; AID 493056; in the data active = enhancement above about 30%; note: 0% is about no effect
Target sequence (P34981 whole entry, looked up): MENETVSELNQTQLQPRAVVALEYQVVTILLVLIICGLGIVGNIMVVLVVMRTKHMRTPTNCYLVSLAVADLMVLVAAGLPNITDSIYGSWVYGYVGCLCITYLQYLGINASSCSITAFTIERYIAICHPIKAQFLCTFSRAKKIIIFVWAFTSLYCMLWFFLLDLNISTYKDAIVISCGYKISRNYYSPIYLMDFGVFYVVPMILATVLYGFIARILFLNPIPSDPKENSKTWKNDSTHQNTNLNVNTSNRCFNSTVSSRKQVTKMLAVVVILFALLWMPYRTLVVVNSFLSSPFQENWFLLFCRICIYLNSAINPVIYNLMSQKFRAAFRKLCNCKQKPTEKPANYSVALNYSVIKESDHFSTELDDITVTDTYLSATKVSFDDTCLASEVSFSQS
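TRHR-expressing cells loaded with fluo-8 calcium dye were read kinetically (ex 480/em 530) during compound addition, then stimulated with an EC20 of TRH (10 nM final). Enhancement of the Gq-mediated intracellular calcium response was scored.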
TRHR agonist = agonists of human TRH receptor; P34981; TRHR cells, calcium flux fluo-8, FDSS agonist mode; activation, % at 2 µM; 360,000 compounds, 0.18% hits; AID 493084; note: 0% is about no effect
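TRHR-expressing cells loaded with fluo-8 calcium dye; 23 nL library compound pin-transferred, kinetic FDSS fluorescence (Ex 480/Em 530) recorded about 180 s for agonist-induced calcium release, before a 10 nM TRH EC20 addition for potentiator mode.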
D1 agonist = human D1 receptor agonism; HEK293 T-REx D1 cells, calcium flux, agonist mode; 360,000 compounds, 1% hits; AID 504660; activation, % at 2 µM; note: 0% is about no effect
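Tetracycline-induced HEK293 TREx D1 cells, force-coupled to calcium signalling, were dye-loaded with a no-wash calcium kit. Compound was pin-added after a 10 s baseline. Fluorescence was read kinetically at 1 cycle/s for 180 s, with calcium rises flagged as agonism.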
Numbers without * were called inactive; u = inconclusive; x = not tested or not shown. An excerpt weighted towards active compounds, which were near 4% of everything screened. Cut-off read from the data, not from the text of the source, unless noted: active = activation above about 30%; inactive = the rest.

SMILES	Glioma ERSR ind	D1 potentiator	D1 antagonist	TRHR PAM	TRHR agonist	D1 agonist
Cc1cc(C)n(Cc2ccccc2Cl)n1	-1%	-3	-47*	-4	-1	0
O=C(CSCc1ccccc1)N=Nc1c(O)[nH]c2ccccc12	4%	-1	-14	1	-1	1
Cc1ccc(C2(C)NC(=O)N(CC(=O)Nc3ccccc3N3CCCC3)C2=O)cc1 (configuration not stated)	3%	5	5	26	-1	47*
N#Cc1c(Cl)nsc1NC(=O)c1ccccc1	3%	-4	-37*	-4	5	34*
CSc1ncccc1C(=O)N1CCCC(C(=O)c2ccc3ccccc3c2)C1 (configuration not stated)	2%	-6	-10	20	0	27
O=C(NC1CCN(Cc2ccccc2)C1)c1cc(COc2ccc(F)cc2F)on1 (configuration not stated)	-1%	-3	2	31*	0	11
Cc1c2ccccc2nc2ccccc12	-2%	x	x	x	x	x
Cc1ccc(NC(=O)c2ccc3c(c2)NC(=O)CS3)nc1	3%	-4	-8	0	0	2
COc1cc(CCC(=O)OCC(=O)Nc2ccc(F)cc2F)cc(OC)c1OC	-4%	-2	-48*	12	0	16
O=C(Nc1nc(-c2ccccn2)cs1)C12CC3CC(CC(O)(C3)C1)C2	-2%	-10	25	-6	0	2
COc1ccc(NC(=S)N(Cc2ccc(C)cc2)Cc2ccccn2)cc1	-3%	-3	-31*	3	0	1
CC(=O)Nc1cccc(NC(=O)c2cc3ccccc3o2)c1	5%	-3	-9	-4	0	3
CN1C(C(=O)NCCc2cccs2)CC2Cn3c(nc4cc5ccccc5cc43)C21 (configuration not stated)	-3%	-6	-27	-3	0	2
Cc1ccccc1NC1=NC(=S)N(c2ccccc2)C12CCCCC2	-2%	-5	-11	-7	0	1
O=C(CN1C(=O)NC2(CCCC2)C1=O)OCCOc1ccccc1Cl	-3%	-2	28	-3	0	2
COC(=O)C(C(=O)OC)C(C(C)C)C(C(=O)OC)C(=O)OC	-3%	-7	-5	40*	0	-1
Cn1ncc(Cl)c1C(=O)N/N=C/c1ccccn1	-1%	-1	16	27	0	5
O=C(/C(N=Nc1cccc([N+](=O)[O-])c1)=C(/O)c1ccc(Br)cc1)C(F)(F)F	x	-14	-30*	6	4	13
CC(C)[C@H](NC(=O)c1ccccc1F)C(=O)NC1CCCCC1	-2%	x	x	x	x	x
CN(C)c1ccc(C(CNS(=O)(=O)c2ccc(F)cc2)N2CCOCC2)cc1 (configuration not stated)	-1%	2	-3	-5	0	-1
COc1cccc(-c2ccc3c(N)c(C(=O)c4ccc(Cl)cc4)sc3n2)c1	-5%	1	-7	-5	18	98*
c1ccc(CN2CCC3(CCCc4ccccc43)CC2)cc1	-8%	-6	-49*	23	-1	1
Cc1ccccc1-c1nn[nH]n1	-4%	-4	-15	-5	-1	1
CC1CN(Cc2nnc(-c3ccccc3)o2)CC(C)O1 (configuration not stated)	1%	3	3	5	-1	6
COc1ccc(N2CCOCC2)c(NC(=O)COc2cccc(C)c2)c1	-3%	2	22	4	0	-1
SMILES	Glioma ERSR ind	D1 potentiator	D1 antagonist	TRHR PAM	TRHR agonist	D1 agonist
CCOc1ccc(N(CC(=O)NC2CCCCC2)C(=O)CSc2nnc(COc3ccccc3)o2)cc1	-1%	-1	-1	-2	1	2
O=C(Nc1cccc(Cl)c1)N1CC2CCCN2c2ccccc21 (configuration not stated)	-2%	-7	2	14	0	9
O=C(OCc1ccccc1Cl)c1ccc(-n2cnnc2)cc1	0%	-10	-36*	3	-1	20
COc1ccc(NC(=O)C(Cl)=C(Cl)Cl)cn1	u	-5	-10	0	0	1
CN(CCCNC(=O)CCC(=O)N1CCOc2ccc(Cl)cc21)Cc1ccccc1	-5%	-14	-31*	-3	0	6
Cc1cc(=O)oc2c(CN3CCCC3)c(O)ccc12	2%	1	2	8	0	0
CCc1nnc(NC(=O)c2nc(S(=O)(=O)Cc3cccc(C)c3)ncc2Cl)s1	-19%	2	10	-1	0	9
Nc1nc(-c2ccc(Cl)cc2)nc(-c2ccc(Cl)cc2)n1	1%	-3	-35*	-2	0	1
COc1cc(-c2noc(C)c2C(=O)N[C@@H](CO)Cc2ccccc2)cc(OC)c1OC	0%	x	x	x	x	x
CN1CCN(C(=O)CSc2nnc(COc3ccc(Cl)cc3)o2)CC1	0%	x	-37*	1	-2	16
C/C(CC(=O)Nc1ccccc1)=N\NC(=O)COc1ccc(C)cc1Br	-5%	-1	7	34*	0	-3
O=C(NCc1cccs1)C1CCCN(S(=O)(=O)c2ccc3c(c2)OCO3)C1 (configuration not stated)	-1%	-2	2	5	-1	1
CSc1ccc(C(=O)C2CCCN(C(=O)c3cccnc3SC)C2)cc1 (configuration not stated)	-3%	2	-32*	-14	2	10
Cc1c(Cl)cccc1N1C(=O)c2ccccc2C1=O	-6%	-1	-19	-4	-1	1
COc1ccc(CCNC(=O)c2ccc3c(c2)c(C)c(C)n3Cc2ccc(F)cc2)c(OC)c1OC	-1%	-7	-55*	-4	0	3
CC(C)(C)OC(=O)N[C@@H](Cc1ccccc1)c1nnc(S(=O)(=O)Cc2ccccc2)o1	x	-12	-48*	-12	3	5
CC(C)C[C@@]12C(=O)N(c3cccc(Cl)c3)C(=O)N1[C@H](c1ccc(F)cc1)[C@@H]1C(=O)N(C3CCCCC3)C(=O)[C@@H]12	2%	-7	-13	-3	0	4
COc1ccc(/C=C(/NC(=O)c2ccccc2)C(=O)N2CCCCC2)cc1OC	-5%	4	0	25	-1	72*
CCN1CCN(C(=O)c2cc3ccc(OC)cc3[nH]2)CC1	4%	-5	4	0	1	3
COc1cccc(=O)c2c(C)n(CC(=O)c3ccccc3)c(C)c12	-1%	-4	-33*	-8	2	6
Nc1cc2nc3ccccc3oc-2cc1=O	-5%	0	-9	2	9	33*
CN(CC(=O)Nc1sccc1C#N)Cc1ccccc1	4%	-3	1	-4	0	6
